Hit rate of the full screen: of about 69,000 compounds, about 8,600 (12%) showed an effect of 50% or more. Only a selection was taken, and strong results are over-represented in it overall.
The compounds below were run on Plasmodium berghei (assay: Screen against P. berghei liver stage (PbLuc), transformed with Luciferase, at 10uM). Conditions: tested at 10 uM.
Type: functional, HepG2

Row | Structure (SMILES) | INHIBITION
1 | O=C1c2cccnc2OC(CN2CCOCC2)CN1C1CCC1 (configuration not stated) | -10.3%
2 | CCC(=O)N1CCC(c2ncc3c(n2)CCNC3)CC1 | 37.6%
3 | CC(=O)NCC(=O)N1C[C@@H]2CC[C@H](Oc3ccccc3Cl)[C@@H]2C1 | 30.8%
4 | CCN(Cc1ccco1)C(=O)c1cc(OC)c2c(c1)OCCO2 | 10.3%
5 | CCCOc1ncccc1CNc1nnc(C)c(C)c1C#N | 41.15%
6 | CS(=O)(=O)CCC(=O)Nc1cc(Cl)c(Cl)cn1 | 35.2%
7 | CCCc1cc(CNC(=O)C2CCOc3ccccc3C2)on1 (configuration not stated) | 26.8%
8 | CCNc1ncc(C(=O)NC(CC)c2ccnn2C)cn1 (configuration not stated) | 48.2%
9 | Cc1cnn(CC2CN(Cc3nc(C)c(C)o3)CCO2)c1 (configuration not stated) | 11.4%
10 | COc1ccc(CN2CCc3ncnc(C4CC4)c3CC2)cc1 | 47.4%
11 | CCN(CCNS(=O)(=O)C1CCOCC1)C(=O)OC(C)(C)C | -21.2%
12 | COc1ccc(S(=O)(=O)N2CCC[C@@H]3CN(C(=O)C4CC4)C[C@@H]32)cc1F | 40.75%
13 | O=C(NCCNS(=O)(=O)N1CCCCCC1)c1ncccc1O | -13.6%
14 | CN(C(=O)c1ccccc1NCC(=O)O)C(C1CC1)C1CC1 | 25.8%
15 | O=C(c1cn(CC(=O)N2CCCC2)c2ccccc12)C1CC1 | 71.7%
16 | COCCCN(Cc1cnc(N2CCCC2)nc1)C1CCN(C)CC1 | 10.3%
17 | CC(C)Oc1ncccc1CNC(=O)NC1CCOc2ccccc21 (configuration not stated) | 42.9%
18 | Cc1cc(C2CCCN2Cc2cccc(C(=O)Nc3nccs3)c2)no1 (configuration not stated) | -30.7%
19 | O=C1CO[C@@H]2CN(Cc3cccs3)C[C@H]2N1CC1CC1 | 24.5%
20 | Cc1nc2c(c(N3CCCOCC3)n1)CCN(c1nccs1)CC2 | 41.1%
21 | Cc1nc(CN(C)C(=O)NC(C)c2ccc3c(c2)OCCO3)cs1 (configuration not stated) | 31.2%
22 | FC(F)(F)c1ccc(-c2cnc(C3CCCN3)cn2)cc1 (configuration not stated) | 34.675%

Row | Structure (SMILES) | INHIBITION
23 | O=C(O)c1nnn(-c2ccc(OC(F)(F)F)cc2)c1-c1ccncc1 | -22.1%
24 | Cc1nc2cc(C3CCN(Cc4ccccc4F)C3)nn2c(O)c1C (configuration not stated) | 61.7%
25 | CNc1ncc(CN(C)Cc2cc3n(n2)CCNC3)cn1 | -99.3%
26 | Nc1nc2c(c(N3CCCC(OCc4ccccn4)C3)n1)CCNCC2 (configuration not stated) | 59.4%
27 | N#Cc1ccccc1C(=O)Nc1cccc(CN2CCC(CO)CC2)c1 | -43.1%
28 | Fc1ccccc1Cn1c(C2CCNCC2)cc2cccnc21 | 52.55%
29 | CCOC(=O)N1CCN(C(=O)c2sc(-c3ccncc3)nc2C)CC1 | 24%
30 | COc1ccccc1CN1C[C@@H](F)[C@@H](OCc2nc3cnccc3[nH]2)C1 | -25.2%
31 | COc1nccc(N2CC[C@@H](N3CCN(C)CC3)[C@H](O)C2)c1C#N | -3.77%
32 | CC(C)CN1CC[C@@H]2[C@@H]1CCN2S(=O)(=O)c1cccs1 | 1.34%
33 | O=C(NCCO)NC(c1ccccc1)c1ccc2c(c1)CCCO2 (configuration not stated) | 22.6%
34 | CCOc1ccc(C(=O)NCc2ccnc(N3CCN(C)CC3)c2)cn1 | 14%
35 | Cn1cc(Cl)cc1C(=O)N1CCN(CCc2cccs2)CC1 | 23.73%
36 | Cc1c(Cl)cccc1S(=O)(=O)N1C[C@H]2CC[C@@H](C1)N(C)C2=O | 0.546%
37 | Fc1cccc(CN2CCC[C@@H](Cn3nnc(-c4ccccn4)n3)C2)c1 | 40.1%
38 | CCNC(=O)[C@@H]1C[C@@H](NC(=O)c2ccc(C#N)cc2)CN1CCCSC | -14.3%
39 | CSc1nccc(N2CCC(NCc3ccc4nsnc4c3)CC2)n1 | 76.9%
40 | Cc1cc(-c2cnc(N3CCC(O)CC3)nc2C(C)C)on1 | 59.4%
41 | CC(C)COCCC(=O)Nc1cccnc1-n1cncn1 | 14.4%
42 | O=C(c1ccncn1)N1CCC[C@]2(C[C@H](OCC3CC3)CO2)C1 | 50.9%
43 | FC1(F)CCN(Cc2cccnc2)CC12CCN(c1ccccc1)C2 (configuration not stated) | 92.8%
44 | CCOCC(O)CN1CCN(C(=O)Cc2ccc3c(c2)CCO3)CC1 (configuration not stated) | 9.25%

Row | Structure (SMILES) | INHIBITION
45 | Cc1nc(-c2cccnc2)ncc1C(=O)N1CCCCC(N)C1 (configuration not stated) | 55.6%
46 | CCc1nc(CN2CCCC(NCc3cnc(C)s3)C2)no1 (configuration not stated) | 15.3%
47 | COc1ccnc(CNc2nc(C)nc3ccsc23)c1 | 76.9%
48 | CNc1cc(C2CCCN2Cc2ccc(OCC(=O)O)cc2)ccn1 (configuration not stated) | -17.7%
49 | CN(C)C(=O)[C@@H]1CCO[C@@H]2CCN(Cc3ccccc3)C[C@@H]21 | -11.5%
50 | Cc1ccccc1CCNC(=O)C1CC(=O)N(CC(F)(F)F)C1 (configuration not stated) | 55.5%
51 | N#Cc1cccc(CN(CCO)Cc2ccsc2)c1 | 33.4%
52 | COc1ccc2c(c1)CN(Cc1ccco1)C(=O)CCN2CC(C)(C)O | 51.7%
53 | c1cncc(-c2noc(CN3CCCC3Cn3cccn3)n2)c1 (configuration not stated) | -9.37%
54 | COc1ccccc1C1(CNc2cn[nH]c(=O)c2Cl)CC1 | -22.2%
55 | O=C1c2cc(Br)cc(Br)c2OCC1(CN1CCCC1)CN1CCCC1 | 59%
56 | COCCNC(=O)c1cc(OC)c2ccoc2c1 | 27.7%
57 | CCc1cc(N(C)Cc2ccno2)n2nc(C)c(C)c2n1 | -2.73%
58 | Cc1nnc2n1CCN(C(=O)c1cc(C)n(-c3ccccc3)c1C)C2 | 44.3%
59 | Cc1ccc(CC(=O)N2CCCC(c3ccn[nH]3)C2)cn1 (configuration not stated) | 22.965%
60 | Cc1cccc(CO[C@@H]2CC[C@H]3[C@H]2OCCN3Cc2nccs2)n1 | -44.2%
61 | O=C(CCCOc1ccccc1F)Nc1cc[nH]n1 | 11.5%
62 | CCNc1cc2c(nn1)CCN(C(=O)C1CCc3ccccc31)C2 (configuration not stated) | 11.2%
63 | CCc1nc(N2CCOCC2)ncc1C(=O)NC(c1cccs1)C(C)C (configuration not stated) | 29.5%
64 | Cc1nc(N)nc(C)c1CC(=O)N1CCCCC1c1cccc(F)c1 (configuration not stated) | 19.3%
65 | CC(C)COCc1cncc2c1CCN(Cc1cnn(C)c1)C2 | 71.8%
66 | O=C(NC1(c2nccs2)CCCC1)c1cc(C2CC2)on1 | 36.5%

Row | Structure (SMILES) | INHIBITION
67 | Cn1cc(CN2CCO[C@@H]3CN(C4CCCC4)C[C@@H]3C2)cn1 | 41.2%
68 | CCOCCSc1nnc(Cc2ccccc2F)o1 | -19%
69 | Cc1ccc(OCC2CCCN(C(=O)c3csc(CN(C)C)n3)C2)cc1 (configuration not stated) | 31%
70 | O=C(NC1CCCC1)NC1CCc2[nH]c(=O)ccc2C1 (configuration not stated) | 34.9%
71 | COc1ccccc1CN(CC1CCCO1)C(=O)c1scnc1C (configuration not stated) | -9.08%
72 | Cc1noc([C@@]23CCO[C@@H]2CCN(C(=O)c2sccc2C)C3)n1 | -4.56%
73 | CS(=O)(=O)CCC(=O)N1C[C@H]2CC[C@@H](C1)N(Cc1ccccn1)C2=O | 5.38%
74 | CC(c1nc(C2CC2)no1)N(C)Cc1cccc(F)c1 (configuration not stated) | 53.4%
75 | CCOc1cc(CNC(C)c2ccc(F)cc2)ccn1 (configuration not stated) | 21.5%
76 | Cc1ccccc1CN(C)C(=O)CN1CCCC(Cn2cncn2)C1 (configuration not stated) | -51.5%
77 | N[C@H]1CN(C(=O)c2ccccc2Oc2ccccc2)C[C@@H]1C1CC1 | 31.2%
78 | O=C(CCC1CCCC1)N1CCC(c2cc3ncccc3c(O)n2)CC1 | 55.6%
79 | CC(=O)N1CC(C)CN(Cc2ccon2)c2ccccc21 (configuration not stated) | 18%
80 | COc1ccc(C)cc1-n1cnnc1C1CCOCC1 | 13.5%
81 | COc1ncccc1NC(=O)NC(CCCO)c1ccccc1 (configuration not stated) | 25.4%
82 | CCN1CC2(CCC1=O)CCN(Cc1nncn1C)CC2 | 17%
83 | CCn1c(C(=O)N2CCN(CC(C)O)CC2)cc2ccccc21 (configuration not stated) | 35.7%
84 | COCCN1CCO[C@H]2CN(C(=O)c3ccncc3F)C[C@H]21 | -52.3%
85 | CC(C)NC(=O)NC[C@H]1OC[C@@H](NCc2ccc(S(C)(=O)=O)cc2)[C@@H]1O | 49.5%
86 | COC1COC2(CCN(Cc3ccc4c(c3)OCO4)CC2)C1 (configuration not stated) | -39.3%
87 | COc1cc(C)ccc1OCC(=O)NS(=O)(=O)c1ccc(Br)s1 | -2.19%
88 | CSc1ccc(C(C(=O)O)N2CCC(C(=O)N3CCCC3)CC2)cc1 (configuration not stated) | 43.9%

Row | Structure (SMILES) | INHIBITION
89 | COc1ccc(C(C)N2CCC(OC)CC2)cc1Cl (configuration not stated) | 42.4%
90 | CCCn1nnnc1COC(=O)C1COc2ccccc2O1 (configuration not stated) | 49%
91 | CC(C)CS(=O)(=O)N1C[C@@H]2C[C@H](C(=O)N3CCCC3)[C@H](C1)O2 | 32.5%
92 | CCN(C)S(=O)(=O)N[C@H]1CN(c2ccc(F)cn2)C[C@@H]1C(C)C | 64.5%
93 | CCn1c(C2CCNCC2)nn(CCCc2ccccc2)c1=O | 52.1%
94 | O=C(CCN1CCOCC1)NC1CCCN(CC2CCCCC2)C1 (configuration not stated) | 1.37%
95 | CC(C)CS(=O)(=O)CC(=O)NC1CCCCNC1=O (configuration not stated) | -79.1%
96 | Cc1[nH]c2nc(CNc3cccc(Cl)c3)nn2c(=O)c1C | -10.7%
97 | COc1ccccc1C1CCN(C(=O)CN2C(=O)OC(C)(C)C2=O)CC1 | -140%
98 | CN1CCCN(C(=O)c2nc3c(n2C)CCN(c2ncccn2)C3)CC1 | 55.6%
99 | CN(CCn1cccn1)c1cc(C(F)(F)F)nc(-c2cccnc2)n1 | 3.67%
100 | CC(NC(=O)Cn1ccc(=O)n(C)c1=O)c1ccccc1F (configuration not stated) | -27.8%
101 | COc1ccc(CN(C)[C@@H]2CN(C(=O)c3cncs3)C[C@H]2O)cc1 | 56.8%
102 | COCc1cncc2c1CCN(Cc1cccnc1)C2 | 24.8%
103 | Cc1nc(-c2cccnc2)ncc1C(=O)N1CCCC(N(C)C)CC1 (configuration not stated) | 21.6%
104 | CC[C@@H]1N(CC2CC2)CCC[C@]12CCC(=O)N2 | 65.9%
105 | CCOC(=O)NCCC(O)c1ccoc1 (configuration not stated) | 52.1%
106 | CCN1CC2(CCC1=O)CCN(C(=O)c1ccc(Cl)cc1O)CC2 | 36.8%
107 | NC(=O)N1CCC2(CC1)CN(c1ncccn1)CCO2 | 25.2%
